What all share (test): DAPPL (digital affinity profiling via proximity ligation, sequencing); 10 mM Tris-HCl pH 7.5, 50 mM NaCl, 1 mM DTT, 4% glycerol, room temperature, 30 min; GST-TFs on glutathione beads, 16-mer random dsDNA library, 0.1% formaldehyde crosslink after washing; high values mean tight binding
For one experiment, the target named is T1, FLI1 (Homo sapiens, UniProt Q01543 1-452).
T1 sequence: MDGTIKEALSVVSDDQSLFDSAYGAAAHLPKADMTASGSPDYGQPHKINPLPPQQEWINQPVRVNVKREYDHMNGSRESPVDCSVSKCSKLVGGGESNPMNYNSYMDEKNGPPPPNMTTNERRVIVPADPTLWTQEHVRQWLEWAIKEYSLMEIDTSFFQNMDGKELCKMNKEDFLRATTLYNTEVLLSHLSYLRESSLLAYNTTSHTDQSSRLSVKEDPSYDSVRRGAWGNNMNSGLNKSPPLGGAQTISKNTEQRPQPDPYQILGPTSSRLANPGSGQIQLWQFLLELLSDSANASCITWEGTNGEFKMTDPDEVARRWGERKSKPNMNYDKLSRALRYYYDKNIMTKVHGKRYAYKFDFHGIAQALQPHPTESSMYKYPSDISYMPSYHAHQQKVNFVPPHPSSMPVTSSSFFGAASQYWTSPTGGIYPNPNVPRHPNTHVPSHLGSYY
Particulars: protein: recombinant; tags: N-terminal GST; dsDNA, one strand shown. The procedure, abridged:
(§1)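 After expression in yeast as GST fusions, human transcription factors were bound to glutathione beads, DNA-barcoded and mixed with a tag-only sample. The pools were incubated with 200 nmole of a 16-mer random double-stranded DNA library in Tris/NaCl/DTT/glycerol buffer (30 min, room temperature), washed and crosslinked with 0.1% formaldehyde. Proximity ligation with BsaI/T4 ligase ran for 1 h at 37 °C, before PCR amplification and sequencing on an Illumina NextSeq500. Binding signal is a hexamer's read frequency for a factor divided by its frequency for the tag-only sample.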

The target of the next experiment is T2, ELK1 (Homo sapiens, UniProt P19419 1-428).
T2 sequence: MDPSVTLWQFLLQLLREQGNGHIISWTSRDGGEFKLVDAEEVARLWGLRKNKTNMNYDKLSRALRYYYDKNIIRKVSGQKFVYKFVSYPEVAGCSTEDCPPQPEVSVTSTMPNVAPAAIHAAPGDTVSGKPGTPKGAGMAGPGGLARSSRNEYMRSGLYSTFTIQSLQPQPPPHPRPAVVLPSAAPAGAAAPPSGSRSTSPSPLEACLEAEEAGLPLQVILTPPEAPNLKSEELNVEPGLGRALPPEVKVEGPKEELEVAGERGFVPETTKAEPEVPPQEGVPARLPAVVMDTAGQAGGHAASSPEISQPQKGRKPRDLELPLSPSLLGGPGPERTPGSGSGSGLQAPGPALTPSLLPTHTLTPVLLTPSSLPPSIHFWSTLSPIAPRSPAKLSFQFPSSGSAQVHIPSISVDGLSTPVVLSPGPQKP
To be noted: protein: recombinant; tags: N-terminal GST; dsDNA, one strand shown. The procedure, abridged: as §1

For a further experiment, the target named is T3, GABPA (Homo sapiens, UniProt Q06546 1-454).
T3 sequence: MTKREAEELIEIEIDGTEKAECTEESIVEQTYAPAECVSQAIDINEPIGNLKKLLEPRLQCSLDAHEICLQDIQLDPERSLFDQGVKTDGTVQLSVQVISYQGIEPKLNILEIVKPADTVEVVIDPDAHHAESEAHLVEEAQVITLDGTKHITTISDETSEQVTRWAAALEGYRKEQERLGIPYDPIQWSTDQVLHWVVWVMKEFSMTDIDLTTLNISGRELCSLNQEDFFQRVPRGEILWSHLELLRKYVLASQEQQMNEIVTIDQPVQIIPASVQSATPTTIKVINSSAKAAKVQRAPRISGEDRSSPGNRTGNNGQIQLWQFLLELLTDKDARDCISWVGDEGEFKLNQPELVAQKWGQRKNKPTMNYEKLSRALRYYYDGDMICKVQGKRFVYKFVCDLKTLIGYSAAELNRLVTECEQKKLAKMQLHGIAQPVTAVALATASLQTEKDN
To be noted: protein: recombinant; tags: N-terminal GST; dsDNA, one strand shown. The procedure, abridged: as §1

The target in a further experiment is T4, ERG (Homo sapiens, UniProt P11308 1-479).
T4 sequence: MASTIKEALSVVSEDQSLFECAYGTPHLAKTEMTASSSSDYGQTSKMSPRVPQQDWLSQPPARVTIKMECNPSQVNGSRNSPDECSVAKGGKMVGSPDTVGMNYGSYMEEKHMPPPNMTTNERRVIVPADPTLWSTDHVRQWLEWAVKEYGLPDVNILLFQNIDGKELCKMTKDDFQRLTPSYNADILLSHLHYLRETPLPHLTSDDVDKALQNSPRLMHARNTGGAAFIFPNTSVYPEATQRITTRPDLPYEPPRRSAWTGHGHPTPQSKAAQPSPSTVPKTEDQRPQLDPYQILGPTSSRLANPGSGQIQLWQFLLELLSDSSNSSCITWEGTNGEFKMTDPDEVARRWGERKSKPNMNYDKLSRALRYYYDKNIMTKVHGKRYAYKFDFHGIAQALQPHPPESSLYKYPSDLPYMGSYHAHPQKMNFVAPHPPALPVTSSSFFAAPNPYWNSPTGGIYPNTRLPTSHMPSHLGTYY
To be noted: protein: recombinant; tags: N-terminal GST; dsDNA, one strand shown. The procedure, abridged: as §1

The target in a further experiment is ELF1 (Homo sapiens, UniProt P32519 1-619). To be noted: protein: recombinant; tags: N-terminal GST; dsDNA, one strand shown. The procedure, abridged:
as §1

The target in the next experiment is T5, EHF (Homo sapiens, UniProt Q9NZC4 1-300).
T5 sequence: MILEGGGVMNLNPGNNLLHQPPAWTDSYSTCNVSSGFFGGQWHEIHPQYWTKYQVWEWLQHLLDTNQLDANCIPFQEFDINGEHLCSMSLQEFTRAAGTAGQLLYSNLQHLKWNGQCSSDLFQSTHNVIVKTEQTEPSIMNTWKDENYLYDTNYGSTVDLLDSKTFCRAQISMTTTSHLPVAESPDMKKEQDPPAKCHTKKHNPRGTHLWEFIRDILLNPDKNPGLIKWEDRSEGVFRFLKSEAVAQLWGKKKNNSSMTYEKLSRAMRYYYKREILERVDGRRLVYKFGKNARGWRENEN
To be noted: protein: recombinant; tags: N-terminal GST; dsDNA, one strand shown. The procedure, abridged:
as §1

The next experiment concerns the target SPI1 (Homo sapiens, UniProt P17947 1-270). To be noted: protein: recombinant; tags: N-terminal GST; dsDNA, one strand shown. The procedure, abridged:
as §1

The target of another experiment is SPIB (Homo sapiens, UniProt Q01892 1-262). To be noted: protein: recombinant; tags: N-terminal GST; dsDNA, one strand shown. The procedure, abridged: as §1
The target of another experiment is T6, ELK3 (Homo sapiens, UniProt P41970 1-407).
T6 sequence: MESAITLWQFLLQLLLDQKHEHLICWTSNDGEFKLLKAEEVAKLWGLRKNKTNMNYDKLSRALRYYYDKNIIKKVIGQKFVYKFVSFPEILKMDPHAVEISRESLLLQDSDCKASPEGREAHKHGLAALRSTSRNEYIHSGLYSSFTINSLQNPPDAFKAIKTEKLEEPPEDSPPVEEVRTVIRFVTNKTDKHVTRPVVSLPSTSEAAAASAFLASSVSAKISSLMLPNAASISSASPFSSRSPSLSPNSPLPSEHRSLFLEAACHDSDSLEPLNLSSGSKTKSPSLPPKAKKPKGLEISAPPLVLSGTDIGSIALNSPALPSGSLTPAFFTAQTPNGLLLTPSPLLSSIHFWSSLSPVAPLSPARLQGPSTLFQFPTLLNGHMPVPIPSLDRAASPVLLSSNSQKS
Particulars: protein: recombinant; tags: N-terminal GST; dsDNA, one strand shown. The procedure, abridged: as §1

The target of the next experiment is T7, FEV (Homo sapiens, UniProt Q99581 1-238).
T7 sequence: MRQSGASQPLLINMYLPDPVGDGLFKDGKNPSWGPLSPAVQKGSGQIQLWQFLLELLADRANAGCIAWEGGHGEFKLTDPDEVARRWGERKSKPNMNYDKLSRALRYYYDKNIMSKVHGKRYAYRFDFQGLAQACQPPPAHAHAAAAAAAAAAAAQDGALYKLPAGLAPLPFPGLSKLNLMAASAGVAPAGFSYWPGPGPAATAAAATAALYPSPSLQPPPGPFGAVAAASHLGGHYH
To be noted: protein: recombinant; tags: N-terminal GST; dsDNA, one strand shown. The procedure, abridged:
as §1

The target in another experiment is ETV5 (Homo sapiens, UniProt P41161 1-510). To be noted: protein: recombinant; tags: N-terminal GST; dsDNA, one strand shown. The procedure, abridged:
as §1

The target in a further experiment is HSF1 (Homo sapiens, UniProt Q00613 1-529). Particulars: protein: recombinant; tags: N-terminal GST; chain copies: 3; dsDNA, one strand shown. The procedure, abridged:
as §1

The target of another experiment is T8, SPIC (Homo sapiens, UniProt Q8N5J4 1-248).
T8 sequence: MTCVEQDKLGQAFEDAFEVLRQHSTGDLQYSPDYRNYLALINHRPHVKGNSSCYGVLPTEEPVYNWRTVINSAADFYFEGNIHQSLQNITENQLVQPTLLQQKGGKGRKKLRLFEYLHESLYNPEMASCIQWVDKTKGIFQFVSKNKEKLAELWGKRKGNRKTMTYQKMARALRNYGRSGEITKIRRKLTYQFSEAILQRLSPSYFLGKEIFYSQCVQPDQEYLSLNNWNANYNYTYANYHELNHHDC
Particulars: protein: recombinant; tags: N-terminal GST; dsDNA, one strand shown. The procedure, abridged:
as §1

A further experiment has as its target ELF4 (Homo sapiens, UniProt Q99607 1-663). Particulars: protein: recombinant; tags: N-terminal GST; dsDNA, one strand shown. The procedure, abridged:
as §1

Another experiment has as its target T9, ELK4 (Homo sapiens, UniProt P28324-2 1-405).
T9 sequence: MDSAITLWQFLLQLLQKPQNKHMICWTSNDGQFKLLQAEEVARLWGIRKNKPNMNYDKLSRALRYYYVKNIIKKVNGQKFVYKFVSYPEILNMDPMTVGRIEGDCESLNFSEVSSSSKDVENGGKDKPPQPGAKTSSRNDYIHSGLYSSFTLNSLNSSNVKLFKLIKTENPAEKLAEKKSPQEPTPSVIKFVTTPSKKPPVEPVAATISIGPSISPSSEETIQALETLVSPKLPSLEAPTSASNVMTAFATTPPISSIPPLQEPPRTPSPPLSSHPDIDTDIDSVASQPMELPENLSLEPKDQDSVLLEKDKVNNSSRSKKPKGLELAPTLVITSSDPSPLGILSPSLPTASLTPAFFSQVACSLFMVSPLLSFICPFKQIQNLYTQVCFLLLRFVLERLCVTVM
Particulars: protein: recombinant; tags: N-terminal GST; dsDNA, one strand shown. The procedure, abridged: as §1

For the next experiment, the target named is T10, ETV2 (Homo sapiens, UniProt O00321 1-342).
T10 sequence: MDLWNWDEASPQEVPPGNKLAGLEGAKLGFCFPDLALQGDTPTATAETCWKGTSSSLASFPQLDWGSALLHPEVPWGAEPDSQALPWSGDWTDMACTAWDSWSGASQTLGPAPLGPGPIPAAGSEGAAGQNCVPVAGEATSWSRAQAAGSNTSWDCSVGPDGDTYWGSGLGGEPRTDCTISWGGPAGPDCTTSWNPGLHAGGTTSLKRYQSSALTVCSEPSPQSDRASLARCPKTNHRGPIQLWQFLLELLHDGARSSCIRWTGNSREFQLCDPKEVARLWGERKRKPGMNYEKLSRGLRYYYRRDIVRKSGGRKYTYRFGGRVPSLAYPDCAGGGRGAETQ
Particulars: protein: recombinant; tags: N-terminal GST; dsDNA, one strand shown. The procedure, abridged:
as §1

Another experiment addresses T11, ELF3 (Homo sapiens, UniProt P78545 1-371).
T11 sequence: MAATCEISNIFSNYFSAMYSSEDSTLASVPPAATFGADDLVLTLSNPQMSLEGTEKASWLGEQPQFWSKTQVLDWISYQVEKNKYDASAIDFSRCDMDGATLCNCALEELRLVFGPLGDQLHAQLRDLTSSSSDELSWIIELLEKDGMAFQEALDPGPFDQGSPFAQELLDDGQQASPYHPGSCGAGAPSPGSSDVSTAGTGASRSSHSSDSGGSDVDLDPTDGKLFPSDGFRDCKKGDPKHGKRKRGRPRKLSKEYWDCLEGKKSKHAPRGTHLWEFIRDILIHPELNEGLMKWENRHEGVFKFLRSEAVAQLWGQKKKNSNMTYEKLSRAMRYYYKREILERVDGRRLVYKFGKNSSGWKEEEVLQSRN
To be noted: protein: recombinant; tags: N-terminal GST; dsDNA, one strand shown. The procedure, abridged: as §1

In the next experiment the target is ETV1 (Homo sapiens, UniProt P50549 1-477). Particulars: protein: recombinant; tags: N-terminal GST; dsDNA, one strand shown. The procedure, abridged: as §1
Sequence of ETV1 (P50549 whole entry): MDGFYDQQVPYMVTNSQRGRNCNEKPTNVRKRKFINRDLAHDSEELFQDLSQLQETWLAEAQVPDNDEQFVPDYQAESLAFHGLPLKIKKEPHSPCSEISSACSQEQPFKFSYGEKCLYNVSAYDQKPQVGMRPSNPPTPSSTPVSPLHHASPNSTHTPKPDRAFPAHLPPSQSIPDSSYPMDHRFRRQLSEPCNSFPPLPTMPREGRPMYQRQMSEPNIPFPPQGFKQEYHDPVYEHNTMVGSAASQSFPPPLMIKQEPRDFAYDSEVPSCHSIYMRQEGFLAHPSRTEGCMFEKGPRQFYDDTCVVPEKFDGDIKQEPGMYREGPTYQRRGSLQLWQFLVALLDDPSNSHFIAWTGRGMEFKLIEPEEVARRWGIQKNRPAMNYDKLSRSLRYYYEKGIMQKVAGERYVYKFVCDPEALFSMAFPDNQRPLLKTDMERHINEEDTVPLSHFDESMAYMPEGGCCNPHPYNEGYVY

Sequence of ELF4 (Q99607 whole entry): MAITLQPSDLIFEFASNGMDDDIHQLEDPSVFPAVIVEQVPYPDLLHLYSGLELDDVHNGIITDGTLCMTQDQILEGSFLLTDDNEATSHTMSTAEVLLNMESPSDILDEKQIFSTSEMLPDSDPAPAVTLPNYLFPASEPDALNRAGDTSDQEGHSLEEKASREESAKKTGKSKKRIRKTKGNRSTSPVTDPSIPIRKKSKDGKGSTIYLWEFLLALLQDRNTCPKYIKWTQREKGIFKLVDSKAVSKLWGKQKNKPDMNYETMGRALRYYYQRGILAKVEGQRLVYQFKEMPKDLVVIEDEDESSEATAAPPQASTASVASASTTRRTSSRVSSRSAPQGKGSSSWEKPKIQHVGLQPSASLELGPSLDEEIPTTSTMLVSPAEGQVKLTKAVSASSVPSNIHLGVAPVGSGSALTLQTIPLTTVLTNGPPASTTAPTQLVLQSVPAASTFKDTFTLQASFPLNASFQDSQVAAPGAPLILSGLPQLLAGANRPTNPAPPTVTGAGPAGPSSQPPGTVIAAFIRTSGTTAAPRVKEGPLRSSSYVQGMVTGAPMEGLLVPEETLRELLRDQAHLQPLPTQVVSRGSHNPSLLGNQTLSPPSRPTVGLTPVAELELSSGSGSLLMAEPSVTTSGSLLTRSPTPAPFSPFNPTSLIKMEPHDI
Sequence of ELF1 (P32519 whole entry): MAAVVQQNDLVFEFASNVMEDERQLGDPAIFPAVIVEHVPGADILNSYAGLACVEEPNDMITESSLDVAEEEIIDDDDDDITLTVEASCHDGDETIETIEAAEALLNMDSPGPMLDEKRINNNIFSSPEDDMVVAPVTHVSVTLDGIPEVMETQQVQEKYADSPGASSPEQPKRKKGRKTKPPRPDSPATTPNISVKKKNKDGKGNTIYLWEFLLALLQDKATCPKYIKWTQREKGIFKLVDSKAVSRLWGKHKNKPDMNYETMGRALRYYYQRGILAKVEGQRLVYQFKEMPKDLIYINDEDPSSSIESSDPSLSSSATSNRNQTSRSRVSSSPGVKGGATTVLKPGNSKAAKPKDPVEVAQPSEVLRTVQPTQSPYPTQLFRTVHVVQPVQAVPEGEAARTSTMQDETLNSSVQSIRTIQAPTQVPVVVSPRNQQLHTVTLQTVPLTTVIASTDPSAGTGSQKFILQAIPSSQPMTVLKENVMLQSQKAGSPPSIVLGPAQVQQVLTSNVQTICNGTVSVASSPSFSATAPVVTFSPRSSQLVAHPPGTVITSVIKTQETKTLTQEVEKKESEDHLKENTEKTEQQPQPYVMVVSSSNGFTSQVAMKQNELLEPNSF
Sequence of SPIB (Q01892 whole entry): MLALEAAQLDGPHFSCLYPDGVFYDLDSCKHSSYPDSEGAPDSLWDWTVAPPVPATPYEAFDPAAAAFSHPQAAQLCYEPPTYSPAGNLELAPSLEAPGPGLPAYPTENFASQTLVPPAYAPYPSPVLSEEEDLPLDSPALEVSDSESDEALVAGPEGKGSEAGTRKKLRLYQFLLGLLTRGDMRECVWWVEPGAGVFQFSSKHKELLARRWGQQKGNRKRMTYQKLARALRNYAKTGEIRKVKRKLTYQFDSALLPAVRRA
Sequence of HSF1 (Q00613 whole entry): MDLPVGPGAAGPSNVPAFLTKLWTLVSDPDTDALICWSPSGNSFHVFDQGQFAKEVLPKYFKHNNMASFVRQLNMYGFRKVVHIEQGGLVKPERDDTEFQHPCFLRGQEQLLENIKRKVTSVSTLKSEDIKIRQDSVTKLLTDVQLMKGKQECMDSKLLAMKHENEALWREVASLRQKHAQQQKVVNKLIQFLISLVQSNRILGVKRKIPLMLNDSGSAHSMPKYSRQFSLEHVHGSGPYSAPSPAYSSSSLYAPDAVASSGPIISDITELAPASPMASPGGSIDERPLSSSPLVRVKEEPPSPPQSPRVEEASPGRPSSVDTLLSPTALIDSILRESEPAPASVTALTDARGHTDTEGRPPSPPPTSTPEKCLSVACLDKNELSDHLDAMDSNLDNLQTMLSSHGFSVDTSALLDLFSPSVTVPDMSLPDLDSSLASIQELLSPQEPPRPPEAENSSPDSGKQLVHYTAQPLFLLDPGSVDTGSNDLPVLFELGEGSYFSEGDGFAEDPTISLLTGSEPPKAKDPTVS
Sequence of ETV5 (P41161 whole entry): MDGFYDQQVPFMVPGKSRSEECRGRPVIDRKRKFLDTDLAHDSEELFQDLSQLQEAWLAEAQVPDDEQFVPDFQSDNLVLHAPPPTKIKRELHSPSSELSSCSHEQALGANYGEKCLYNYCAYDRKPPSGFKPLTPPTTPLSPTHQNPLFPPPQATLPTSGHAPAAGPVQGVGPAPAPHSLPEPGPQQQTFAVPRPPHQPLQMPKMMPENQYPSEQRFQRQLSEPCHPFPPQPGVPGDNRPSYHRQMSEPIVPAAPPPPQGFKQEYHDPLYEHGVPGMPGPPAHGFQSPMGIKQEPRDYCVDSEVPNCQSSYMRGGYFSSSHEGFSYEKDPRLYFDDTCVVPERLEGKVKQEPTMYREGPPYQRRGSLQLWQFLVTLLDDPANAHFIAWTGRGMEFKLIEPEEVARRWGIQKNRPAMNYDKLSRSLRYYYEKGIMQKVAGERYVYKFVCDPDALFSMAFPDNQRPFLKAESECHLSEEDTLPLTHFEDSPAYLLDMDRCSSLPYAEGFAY

On to CCATTC, for which the binding signal was 1.22 fold enrichment (6-mer frequency, TF over GST control) with FLI1; 1.09 fold enrichment (6-mer frequency, TF over GST control) with ELK1; 1.1 fold enrichment (6-mer frequency, TF over GST control) with GABPA; 1.2 fold enrichment (6-mer frequency, TF over GST control) with ERG; 1.17 fold enrichment (6-mer frequency, TF over GST control) with ELF1; 1.07 fold enrichment (6-mer frequency, TF over GST control) with EHF. The binding signal with SPI1 is 1.16 fold enrichment (6-mer frequency, TF over GST control); with SPIB it was 1.09 fold enrichment (6-mer frequency, TF over GST control); in the experiment with ELK3 it was 1.29 fold enrichment (6-mer frequency, TF over GST control); with FEV, 1.06 fold enrichment (6-mer frequency, TF over GST control); with ETV5, 1.11 fold enrichment (6-mer frequency, TF over GST control); with HSF1, 1.15 fold enrichment (6-mer frequency, TF over GST control). For the same sequence, the binding signal in the experiment with SPIC is 1.14 fold enrichment (6-mer frequency, TF over GST control); in the experiment with ELF4, 1.18 fold enrichment (6-mer frequency, TF over GST control); with ELK4, 1.22 fold enrichment (6-mer frequency, TF over GST control); with ETV2, 1.25 fold enrichment (6-mer frequency, TF over GST control); with ELF3, 1.05 fold enrichment (6-mer frequency, TF over GST control); with ETV1, 1.14 fold enrichment (6-mer frequency, TF over GST control).
